From publication PMC5540273 (PLoS ONE, 2017)
Where “and” joins values, the source holds several entries; their conditions need not be identical. Equal values may be shown once.

Test system: MET
Settings: concentration: 1 μM, replicates: in singlicate; 1 µM; n = 1
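Note: KINOMEscan kinase panel screen.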

| SMILES | %Inh |
| --- | --- |
| CC(C)(CN)c1nc(-c2ccc(Cl)c(O)c2)c(-c2ccncc2)[nH]1.O=C(O)C(F)(F)F [SB-477794] | 0% and 12% |
| NCCNS(=O)(=O)c1ccc(-c2ccnc3[nH]ccc23)cc1 [GSK977617] | 20% and 0% |
| Cl.Cl.Cl.Fc1ccc(-c2ncn(C3CCNCC3)c2-c2ccnc(Nc3ccccc3)n2)cc1 [SB-238039] | 8% and 0% |

Same assay, conditions: concentration: 1 μM, replicates: in singlicate; n = 1

| SMILES | %Inh |
| --- | --- |
| COc1ccc(Nc2nccc(N3CCC(NC(=O)Nc4cccc(C(C)=O)c4)C3)n2)cc1 (centres unmarked) [GSK1379731] | 0% |
| Fc1ccc(-c2nn3c(OCC(F)(F)F)cccc3c2-c2ccncc2)cc1 [GW514784] | 0% |
| Cc1cn2c(=O)cc(N3CCOCC3)nc2n1Cc1cccc(Cl)c1Cl [GSK2334006] | 0% |
| Fc1ccc(-c2ncn(CCCN3CCOCC3)c2-c2cccnc2)cc1 [SB-211743] | 0% |
| C[C@@H](Oc1cc(-n2cnc3ccc(NC(=O)NC(C)(C)C)cc32)sc1C(N)=O)c1ccccc1Cl [GSK346294] | 0% |
| Cc1ccc(C(=O)NCC(N)=O)cc1-n1c(C)cc(OCc2ccc(F)cc2F)c(Br)c1=O | 15% |
| c1ccc(-c2n[nH]cc2-c2ccnc3ccccc23)nc1 [GW271431] | 0% |
| O=C1Cc2cc(Nc3nc(NCc4cccc(S(=O)(=O)C(F)(F)F)c4)ncc3C(F)(F)F)ccc2N1 | 0% |
| NCC(NC(=O)c1cc(-c2cn[nH]c2)c(-c2ccnc3[nH]ccc23)s1)c1ccccc1.O=C(O)C(F)(F)F.O=C(O)C(F)(F)F (centres unmarked) [GSK1325775] | 0% |
| COc1ccc(Nc2nccc(N3CCC(NC(=O)Nc4cc(C)ccc4C)C3)n2)cc1 (centres unmarked) [GSK1379741] | 0% |
| CC(C)Oc1ccc2c(-c3ccnc(Nc4ccc(N5CCN(C)CC5)cc4)n3)cnn2n1 [GW696155] | 0% |
| O=C(c1ccc(-c2cc(-c3c[nH]nc3-c3ccccn3)ccn2)cc1)N1CCOCC1 [GW812171] | 0% |
| CN(C(=O)c1ccc(-c2cc(-c3c[nH]nc3-c3ccccn3)ccn2)cc1)C1CCOCC1 [GW810083] | 0% |
| O=C(Nc1cccc(-c2nn3ncccc3c2-c2ccnc(Nc3cccc(C(F)(F)F)c3)n2)c1)c1c(F)cccc1F [GSK299495] | 0% |
| Cl.Oc1cccc(Nc2ccnc3cc(-c4ccncc4)ccc23)c1 [GW494601] | 0% |
| O=c1cc(N2CCOCC2)nc2n(Cc3cccc(F)c3)ccn12 [GSK2297430] | 0% |

| SMILES | %Inh |
| --- | --- |
| COc1ccc(CNC(=O)NC2CCN(c3ccnc(Nc4ccc(OC)cc4)n3)C2)cc1 (centres unmarked) [GSK1379727] | 0% |
| CCc1nc(-c2cccc(C)c2)c(-c2ccnc(NCc3ccccc3)c2)s1 | 0% |
| CCc1ccnc(/C=C/c2n[nH]c3cc(Sc4ccccc4C(=O)NC)ccc23)c1 | 0% |
| Cc1nnc(-c2ccc(C)c(-c3ccc(C(=O)Nc4ccc(NS(C)(=O)=O)cc4)cc3)c2)o1 [GW702865] | 12% |
| Cc1nnc(-c2ccc3ncc(-c4ccc(S(C)=O)cc4)n3c2)o1 (centres unmarked) | 15% |
| CC(=O)Nc1ccc(COc2ccc(Nc3ccnc4cc(-c5ccccn5)ccc34)cc2)cc1.Cl [GW440148] | 5% |
| CCn1cnc2c(N)ncnc21 [GW345098] | 2% |
| Cc1nnc(-c2ccc3occ(-c4ccc(C(C)O)cc4)c3c2)o1 (centres unmarked) | 5% |
| O=c1cc(N2CCOCC2)nc2n(Cc3cccc(Cl)c3Cl)c(C3CC3)nn12 [GSK2358994] | 0% |
| O=C(NCCCN1CCOCC1)c1cccc(Nc2nccc(Nc3ccc(Oc4ccccc4)cc3)n2)c1 [GW663929] | 0% |
| [2H]C([2H])(c1cccc(C(F)(F)F)c1C)n1ccn2c(=O)nc(N3CCOCC3)cc12 [GSK2336394] | 0% |
| NS(=O)(=O)CCc1cccc(Nc2nccc(-c3c(-c4cccc(NC(=O)c5c(F)cccc5F)c4)nn4ccccc34)n2)c1 [GSK336735] | 83% |
| CN1c2ccc(NCc3ccc(F)cc3)cc2-c2c(cnn2C)S1(=O)=O | 3% |
| COCCNC(=O)c1ccc(-c2cc(C(=O)NC3CC3)cc(F)c2C)cc1 [GW868318] | 0% |
| N#Cc1ccc(-c2cc(-c3c[nH]nc3-c3ccccn3)ccn2)cc1 [GW693028] | 0% |
| O=C(NOCC1CC1)c1ccc(F)c(F)c1Nc1ccc(I)cc1Cl | 0% |

Test system: T1, MINK
T1 construct: gene MINK1
Settings: concentration: 1 μM, replicates: in singlicate; 1 µM; n = 1

| SMILES | %Inh |
| --- | --- |
| CC(C)(CN)c1nc(-c2ccc(Cl)c(O)c2)c(-c2ccncc2)[nH]1.O=C(O)C(F)(F)F [SB-477794] | 91.7% and 93.9% |
| NCCNS(=O)(=O)c1ccc(-c2ccnc3[nH]ccc23)cc1 [GSK977617] | 48% and 34% |
| Cl.Cl.Cl.Fc1ccc(-c2ncn(C3CCNCC3)c2-c2ccnc(Nc3ccccc3)n2)cc1 [SB-238039] | 89% and 88% |
